Bioassay records: PubChem BioAssay, National Center for Advancing Translational Sciences (NCATS)
Most compounds without a hit are left out; they make up all but 6% or so of the library.
D3 antag: antagonists of human D3 dopamine receptor; D3R cells, DiscoveRx beta-arrestin luminescence, antagonist mode; active compounds read low; 360,000 compounds, 2.5% hits; max response, negative = inhibition, %; P35462; in the data active = max response below about -50%; also: % is scaled to controls: 0 for no effect and ±100 for the full control effect
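Cells expressing the human receptor were seeded at 1500 cells/well, incubated overnight at 37 degrees C in 5% CO2, then exposed to library compounds with dopamine controls for 90 minutes at 37 degrees C before luminescent detection.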
D1 potentiator: potentiators of human D1 dopamine receptor | HEK293 TREx D1 cells, calcium flux, dopamine EC20 potentiation | potentiation, % at 10 µM | 360,000 compounds, 0.036% hits; in the data active = potentiation above about 30%; also: 0% is about no effect
Target sequence (P21728 whole entry, looked up): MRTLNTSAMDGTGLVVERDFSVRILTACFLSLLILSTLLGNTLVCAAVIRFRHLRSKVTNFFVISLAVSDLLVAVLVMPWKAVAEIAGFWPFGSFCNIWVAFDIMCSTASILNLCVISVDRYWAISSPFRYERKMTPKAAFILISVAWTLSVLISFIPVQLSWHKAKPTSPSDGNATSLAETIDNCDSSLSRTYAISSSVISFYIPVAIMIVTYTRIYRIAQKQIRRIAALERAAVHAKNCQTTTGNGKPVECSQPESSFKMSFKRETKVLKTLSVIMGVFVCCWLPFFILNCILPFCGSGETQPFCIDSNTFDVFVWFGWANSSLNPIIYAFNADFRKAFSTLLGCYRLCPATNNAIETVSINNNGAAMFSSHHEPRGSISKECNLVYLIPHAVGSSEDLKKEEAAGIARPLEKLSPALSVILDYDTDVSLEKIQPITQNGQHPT
D3 ag: agonists of human D3 dopamine receptor; 410,000 compounds, 0.58% hits; max activation, %; D3R DiscoveRx beta-arrestin cells, luminescence, 90 min; P35462; in the data active = max activation above about 30%; also: 0% is about no effect
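Agonist-mode cell screen: cells plated at 1500/well and incubated overnight at 37 °C, then exposed to library compounds for 90 min at 37 °C. Detection reagent was added for 30–60 min at room temperature, and luminescence was read.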
D1 agonist: agonists of human D1 dopamine receptor. P21728. HEK293 T-REx D1 cells, calcium flux, agonist mode. 360,000 compounds, 1% hits. activation, % at 2 µM. AID 504660; in the data active = activation above about 30%; also: 0% is about no effect
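Tetracycline-induced HEK293 TREx D1 cells, force-coupled to calcium signalling, were dye-loaded with a no-wash calcium kit. Compound was pin-added after a 10 s baseline. Fluorescence was read kinetically at 1 cycle/s for 180 s, with calcium rises flagged as agonism.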
D1 antag: antagonists of human D1 dopamine receptor. 360,000 compounds, 3.2% hits. HEK293 TREx D1 cells, calcium flux, dopamine EC80; active compounds read low. activity change, negative = inhibition, % at 10 µM; in the data active = activity change below about -30%; also: % is scaled to controls: 0 for no effect and ±100 for the full control effect
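Antagonism measured as reduced calcium response to an EC80 dopamine addition following 180 s compound pre-read; cells were inducible HEK293 Trex D1 plated overnight at 30 C, read kinetically at 1 cycle/sec.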
The depositor's hits bear a star.

How did Cc1ccc(-n2c(O)c(/C=C3/C(c4ccccc4)=Nc4ccccc43)c(=O)[nH]c2=O)cc1 do in these assays?
D3 antag: -2.3; D1 potentiator: -0.9; D3 ag: -4.2; D1 agonist: -0.2; D1 antag: 5.2

What do the screens show for `CC1CCN(S(=O)(=O)c2ccc3nc(Nc4cccc(F)c4)ccc3c2)CC1`?
D1 potentiator: -4.3; D3 ag: 3.2; D1 agonist: 1.2; D1 antag: -22.8

Results for O=C(Cn1cc(SCc2c(F)cccc2Cl)c2ccccc21)N1CCCCCC1 ?
D1 potentiator: -3.2; D3 ag: -12.4; D1 agonist: 8.5; D1 antag: -0.3

Results for COc1cccc(-n2nnc3c(=O)n(C/C=C/c4ccccc4)cnc32)c1 ?
D3 antag: -13.7; D1 potentiator: -10.5; D3 ag: -2.4; D1 agonist: -0.2; D1 antag: -41.3*

Results for CN1CCN(Cc2c(O)ccc3cc(-c4ccccc4)c(=O)oc23)CC1 ?
D1 potentiator: -1.2; D3 ag: -6.5; D1 agonist: 0.6; D1 antag: -4.4

How did C=CCC(=O)NC1CC(C)(C)Cc2c1cnn2-c1ccc(C)cc1 (centres undefined) do in these assays?
D3 antag: 9.4; D1 potentiator: -9.4; D3 ag: 0.9; D1 agonist: 0.1; D1 antag: -17.2

How did O=c1c2cccnc2[nH]c(=S)n1CCCN1CCN(c2ccc(F)cc2)CC1 do in these assays?
D3 antag: -65.3*; D1 potentiator: -8.6; D3 ag: 0.2; D1 agonist: 2.2; D1 antag: -11.2

What do the screens show for `O=C(COC(=O)C1CCN(S(=O)(=O)c2cccs2)CC1)Nc1ccc(F)c(F)c1F`?
D3 antag: 15.5; D1 potentiator: -5.2; D3 ag: 0.5; D1 agonist: 10.0; D1 antag: -35.6*

What do the screens show for `Cn1cnc(S(=O)(=O)N2CCCCC2c2cc(C(=O)Nc3cccc(C#N)c3)no2)c1` (centres undefined)?
D3 antag: -80.0*; D3 ag: -22.1

What do the screens show for `CNC(=S)NC1CC2CCCC(C1)N2Cc1ccc(C)cc1` (centres undefined)?
D3 antag: -115.7*; D1 potentiator: -3.3; D3 ag: -9.2; D1 agonist: 1.8; D1 antag: 2.8

What do the screens show for `O=[N+]([O-])c1ccc(S(=O)(=O)Nc2nc3ccccc3nc2Nc2ccccc2)cc1`?
D3 antag: -1.5; D1 potentiator: -7.0; D3 ag: -3.2; D1 agonist: 0.0; D1 antag: 0.3

What do the screens show for `COc1ccc(Cl)cc1C(=O)NCc1nc(-c2cccc(C)c2)no1`?
D1 potentiator: -0.3; D3 ag: -11.4; D1 agonist: 11.2; D1 antag: 7.5

Results for Cc1nc([N+](=O)[O-])cn1Cc1cccc([N+](=O)[O-])c1 ?
D3 antag: -18.7; D1 potentiator: -6.4; D3 ag: -1.6; D1 agonist: 3.2; D1 antag: -31.3*

What do the screens show for `Cc1ccccc1CNC(=O)Cn1ccc2cc(S(=O)(=O)N3CCCCC3)ccc21`?
D1 potentiator: 1.9; D3 ag: -10.6; D1 agonist: 4.6; D1 antag: -1.2

Results for NC(=O)COC(=O)/C=C/c1ccc(S(=O)(=O)N2CCCCCC2)cc1 ?
D3 antag: 0.0; D1 potentiator: -3.0; D3 ag: 5.2; D1 agonist: 1.5; D1 antag: 12.7

Results for CC(Oc1ccc(C#N)cc1)C(=O)c1ccc(F)c(F)c1 (centres undefined) ?
D3 antag: 2.0; D1 potentiator: -5.1; D3 ag: 15.9; D1 agonist: 11.6; D1 antag: -35.5*

How did CCOC(=O)c1ccc(NC(=O)c2cc3c(n(-c4ccc(C)cc4)c2=O)CC(C)(C)CC3=O)cc1 do in these assays?
D1 potentiator: -1.2; D3 ag: -1.1; D1 agonist: 0.6; D1 antag: 1.2

Results for CCOC(=O)c1ccc(NC(=O)c2cc3cc(C)ccc3n2C)cc1 ?
D1 potentiator: -0.9; D3 ag: 5.3; D1 agonist: 2.6; D1 antag: 14.9

How did CC(=O)c1ccc(NS(=O)(=O)c2ccc(-n3cccn3)cc2)cc1 do in these assays?
D1 potentiator: -1.6; D3 ag: -6.4; D1 agonist: 10.4; D1 antag: -16.1

How did Clc1cccc(/C=N/N2CCN(Cc3ccccc3)CC2)c1 do in these assays?
D3 antag: -13.2; D1 potentiator: -2.8; D3 ag: 0.8; D1 agonist: 4.8; D1 antag: -32.5*
